CYP2C19 inh: human CYP2C19 inhibition; inhibition, % at 5 µM; CYP2C19 Supersomes, luciferin-H EGE luminescence, 30 min; AID 778; P33261; actives 21% (n = 96,000);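 active = CYP2C19 inhibition above a set limit at 5 µM in the primary screen, cut at about 50% in these data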
CYP2C9 inhib: inhibitors of human CYP2C9; P11712; CYP2C9 Supersomes, luciferin-H conversion, luminescence; inhibition, % at 5 µM; actives 20% (n = 96,000);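 active = blocking of liver enzyme CYP2C9 beyond about 50% at 5 µM, limit read from the data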
Target sequence (P11712 whole entry, looked up): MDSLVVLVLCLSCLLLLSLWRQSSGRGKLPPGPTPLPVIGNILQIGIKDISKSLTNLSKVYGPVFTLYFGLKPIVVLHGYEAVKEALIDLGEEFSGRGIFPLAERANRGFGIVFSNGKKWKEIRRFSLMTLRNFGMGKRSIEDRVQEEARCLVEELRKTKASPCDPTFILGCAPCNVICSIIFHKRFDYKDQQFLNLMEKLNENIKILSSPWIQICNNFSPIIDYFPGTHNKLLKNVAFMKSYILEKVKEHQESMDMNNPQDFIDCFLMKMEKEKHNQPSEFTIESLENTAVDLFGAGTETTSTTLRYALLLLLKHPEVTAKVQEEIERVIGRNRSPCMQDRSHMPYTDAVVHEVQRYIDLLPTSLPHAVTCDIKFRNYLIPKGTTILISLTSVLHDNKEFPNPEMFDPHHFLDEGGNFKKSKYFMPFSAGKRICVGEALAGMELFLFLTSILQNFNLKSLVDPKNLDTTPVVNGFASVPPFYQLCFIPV
sEH inhibitor: blocks human soluble epoxide hydrolase activity; actives 0.34% (n = 91,000); P34913; AID 707; inhibition, % at 2 µM; recombinant human sEH enzymatic activity assay; in the data active = inhibition above about 80%
sEH act: activators of human soluble epoxide hydrolase | activation, % at 2 µM | AID 717 | purified human sEH enzymatic activity, activator screen | actives 0.04% (n = 91,000) | P34913; in the data active = activation above about 37%
CYP2C19 activ: increases human CYP2C19 enzyme activity; AID 1025; recombinant CYP2C19, luciferin-H EGE luminescence; hits give high values; 0 = fully inhibited enzyme, 1 = untreated enzyme; 96,000 tested, under 10 active; activation factor at 5 µM; P33261;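 active = activation factor of at least 2 at 5 µM in the primary screen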
CYP2C9 act: increases human cytochrome P450 2C9 activity | recombinant CYP2C9, luciferin-H conversion, luminescence; hits give high values; factor 1 = untreated enzyme, 0 = blocked | activation factor at 5 µM | actives 1.4% (n = 96,000);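 active = activation factor of 2 or more for CYP2C9 at a 5 µM dose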
Numbers stand for hits; – = inactive; · = no result given. In the library only some 27% were active in any assay of this set; here they are far more common.

SMILES	CYP2C19 inh	CYP2C9 inhib	sEH inhibitor	sEH act	CYP2C19 activ	CYP2C9 act
COC(=O)c1ccc(CSc2ncn[nH]2)o1	–	–	–	–	–	–
CCOC(=O)C1CCCN(C(=O)Cc2ccc(Cl)cc2)C1 (stereo not drawn)	–	76	–	–	–	–
CC(C)c1c(O)nc(SCC(=O)Nc2ccc3c(c2)CCC3)[nH]c1=O	–	–	·	·	–	–
O=c1c2c3c(sc2n(CCN2CCCC2)c(=O)n1Cc1ccco1)CCCCC3	–	52	·	·	–	–
CCn1c(SCC(N)=O)nnc1-c1ccc(S(=O)(=O)N2CCN(C)CC2)cc1	–	–	–	–	–	–
O=C(NCc1ccccc1)c1ccc2c(c1)C(=O)N(Cc1ccncc1)C2=O	70.6	89.6	–	–	–	–
CCN(CC)S(=O)(=O)c1cccc(NC(=O)C2SC(=Nc3ccc(C)cc3C)C(C(=O)NCC3CCCO3)=C2N)c1 (stereo not drawn)	62	93	–	–	–	–
CCc1nnc(SCC(=O)N2CCCc3ccccc32)nc1CC	78	56	–	–	–	–
Cc1oc(-c2ccccc2F)nc1CS(=O)(=O)CC(=O)NCCN(C)C1CCCCC1	–	–	–	–	–	–
CCOC(=O)CSC1=Nc2ccccc2C2=NC(CC(=O)NCc3ccc4c(c3)OCO4)C(=O)N12 (stereo not drawn)	–	–	–	–	–	–
Cc1nc2c(ccc3nc(NC(=O)c4ccc5c(c4)OCCO5)sc32)s1	–	63	–	–	–	–
COc1ccc(CC(=O)NCc2ccccc2)cc1S(=O)(=O)N1CCOCC1	–	–	–	–	–	–
CC(C)CCNC(=O)C(c1ccncc1)N(Cc1cccs1)C(=O)Cn1nnc(-c2ccc(F)cc2)n1 (stereo not drawn)	·	·	–	–	·	·
O=C(Nc1cccc(Cl)c1N1CCCCC1)c1ccc2c(c1)OCCO2	–	65	–	–	–	–
COC(=O)c1c(NC(=O)C(C)C)sc2c1C(C(=O)OC)CC2 (stereo not drawn)	·	·	–	–	·	·
O=c1c2ccccc2ncn1CCCSc1ccc(Cl)cc1	–	–	–	–	–	–
CCN1CCN(S(=O)(=O)c2cc(OC)ccc2OC)CC1	–	–	–	–	–	–
CCCCOC(=O)Nc1nc2ccccc2s1	–	–	–	–	–	–
COC(=O)C1=NN(c2ccc(C)cc2)C2(S1)SC(C(C)=O)=C(C)N2c1ccccc1 (stereo not drawn)	58	59	–	–	–	–
COn1cnnc1-c1ccccc1	–	–	·	·	–	–
CCCn1c(SCc2cc(=O)oc3ccc4ccccc4c23)n[nH]c1=O	78	84	·	·	–	–
CN(C)CCNc1oc(COc2ccc(Cl)cc2)nc1C#N	–	–	–	–	–	–
CS(=O)(=O)Nc1nnc(Cc2ccccc2)s1	·	·	–	–	·	·
Cc1ccc2c(c1)CCCN2C(=O)c1ccoc1C	62.9	–	·	·	–	–
CCCCOc1ccc(S(=O)(=O)NC(=O)NCc2ccc(OCCC)cc2)cc1	·	·	–	–	·	·
SMILES	CYP2C19 inh	CYP2C9 inhib	sEH inhibitor	sEH act	CYP2C19 activ	CYP2C9 act
CCCCc1ccc(NS(=O)(=O)N(C)C)cc1	65	94	·	·	–	–
Cc1ccccc1CN1CCN(CC2CC3C=CC2C3)CC1 (stereo not drawn)	61	–	–	–	–	–
CCC1CCc2c(sc(NC(=O)c3ccoc3C)c2C(N)=O)C1 (stereo not drawn)	–	–	–	–	–	–
COc1cc(CCC(=O)OCn2nnc3ccccc3c2=O)cc(OC)c1OC	–	–	–	–	–	–
CCOC(=O)/C(=N/Nc1ccc(C)cc1)S(=O)(=O)c1ccc(Cl)cc1	69.4	89.8	–	–	–	–
CCOc1ccc(N2C(=O)CS/C2=C(\C(Cl)=C(Cl)Cl)[N+](=O)[O-])cc1	–	55	–	–	–	–
COc1ccc(C)cc1S(=O)(=O)N(CC(N)=O)Cc1ccccc1	98.6	–	–	–	–	–
c1ccc2c(c1)oc1c(Nc3ccc(CN4CCOCC4)cc3)ncnc12	60	–	–	–	–	–
COc1ccc(Cl)cc1NC(=O)c1ccoc1C	–	–	–	–	–	2.6
CCOC(=O)CSc1nnc(CSc2nc3sc4c(c3c(=O)[nH]2)CCCC4)n1-c1ccccc1	74	70	·	·	–	–
CCOc1ccccc1C(=O)NC(C(=O)Nc1ccccc1N1CCOCC1)C(C)C (stereo not drawn)	–	73	·	·	–	–
Cc1c(C(=O)NCc2cccnc2)oc2ccc(S(=O)(=O)N3CCCCCC3)cc12	–	51	·	·	–	–
O=C(NCCCN1CCOCC1)c1ccco1	–	–	–	–	–	–
O=C(CSc1c[nH]c2ccccc12)NCc1ccc2c(c1)OCO2	100	96	·	·	–	–
CC(C)OCCCNC(=O)CN1C(=O)CC(C)(C)S(=O)(=O)c2ccccc21	–	–	·	·	–	–
CC1CCCCN1CCNC(=O)CN1C(=O)COc2ccccc21 (stereo not drawn)	–	–	·	·	–	–
CN(C)S(=O)(=O)c1cccc(C(=O)OCC(=O)Nc2sccc2C#N)c1	–	–	–	–	–	–
O=c1c2ccccc2nc(SCc2nnc(-c3ccccc3Br)o2)n1Cc1ccco1	75.9	94.0	–	–	–	–
Cc1cc(C)c(S(=O)(=O)N2CCN(c3nc4c(c(=O)n(C)c(=O)n4C)n3C)CC2)c(C)c1	–	–	·	·	–	–
Cc1nc(-c2ccccn2)sc1C(=O)Nc1ccc(F)cc1	–	–	–	–	–	2.1
CCOCc1cnc(C)nc1NCC(=O)c1c(C)[nH]c2ccc(OC)cc12	–	–	–	–	–	–
Cc1ccc(S(=O)(=O)N2CCCC2C(=O)N(C)Cc2cccs2)cc1 (stereo not drawn)	–	–	–	–	–	–
O=C(O)C1CSC2(CCN(Cc3ccccc3)CC2)N1 (stereo not drawn)	·	·	–	–	·	·
Cc1cc(=O)oc2cc(OCC(=O)OCc3nnc(-c4ccccc4)o3)ccc12	–	–	·	·	–	–
Cc1cc(Cl)c(S(=O)(=O)Nc2ccc(Cl)cn2)cc1OCC(N)=O	·	·	–	–	·	·
Cc1ccc(-n2ccnc2SCC(=O)N(CC(C)C)C2CCS(=O)(=O)C2)c(C)c1 (stereo not drawn)	–	–	–	–	–	–
Nc1cc(=O)[nH]c(SCC(=O)N2CCCc3ccccc32)n1	·	·	–	–	·	·
CCCn1c(NCc2c[nH]c3ccccc23)nc2ccccc21	71.1	–	–	–	–	–
CCc1nnc(NC(=O)CSc2nnc(-c3cc4ccccc4cc3O)n2CCOC)s1	–	54	–	–	–	–
O=C(CCn1cccc1)N1CCc2ccccc21	52	–	·	·	–	–

Screening results (PubChem)
